Reference: the supplement of paper PMC3334620
In all, about 33,000 sequences were measured (“E-score (-0.5 to 0.5)”: median about -0.0014, highest 2% from about 0.25 on). Many of the other results were omitted from the sample, so the highest values are more common in it than they were.

Biological target: T1, Cad1 (UniProt P24813)
T1 sequence: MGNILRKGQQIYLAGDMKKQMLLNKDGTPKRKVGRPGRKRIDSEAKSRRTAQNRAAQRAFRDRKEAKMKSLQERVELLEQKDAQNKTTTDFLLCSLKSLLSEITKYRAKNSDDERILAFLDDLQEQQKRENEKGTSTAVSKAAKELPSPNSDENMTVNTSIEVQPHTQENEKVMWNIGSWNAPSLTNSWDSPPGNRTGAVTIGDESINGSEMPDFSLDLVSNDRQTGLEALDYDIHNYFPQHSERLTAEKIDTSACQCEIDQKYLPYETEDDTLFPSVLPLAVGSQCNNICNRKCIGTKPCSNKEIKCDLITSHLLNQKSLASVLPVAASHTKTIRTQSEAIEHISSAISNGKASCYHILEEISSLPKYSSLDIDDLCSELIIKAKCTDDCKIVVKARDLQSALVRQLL
Test: PBM E-score (8-mer binding enrichment) (E-score (-0.5 to 0.5)); higher = stronger / more preferred TF binding
Conditions: protein concentration: 100 nM; construct: GST-full length
Outline: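 For each ungapped eight-base word taken together with its reverse complement, the Universal PBM Analysis Suite assigned an E-score. Binding data came from GST-tagged yeast transcription factors, applied at about 100-200 nM, on universal all-10-mer Agilent arrays made double-stranded by primer extension. Fluorescent anti-GST marked bound protein, and scans were normalised with masliner.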

| Sequence | PBM E-score |
| --- | --- |
| CAATTTTC | 0.125 |
| AGTGGCGG | -0.014 |
| ATGTCGAA | -0.00122 |
| CTCTGAAC | -0.212 |
| AAGTTGCT | 0.0232 |
| TCCCGCGA | 0.0875 |
| AGACGCAC | 0.0398 |
| AAATTATA | 0.237 |
| ACTAGTTG | -0.0546 |
| CGCGCTAA | 0.256 |
| AGCTAGCA | -0.0255 |
| TGCTAGCA | 0.263 |
| CACTGGCG | -0.0107 |
| AAAATATA | 0.208 |
| CGCGCGGC | 0.261 |
| CTTCTCGA | 0.0254 |
| AGCAATCG | 0.27 |
| CCATATGA | -0.0943 |
| CTTAATTC | 0.177 |
| AGTCGGAA | 0.0204 |
| CACTAACC | 0.0546 |
| ACCTCCGC | -0.116 |

| Sequence | PBM E-score |
| --- | --- |
| AATATTCC | 0.297 |
| CATTCGTC | 0.0375 |
| ACGGTACA | 0.0323 |
| GCGTTAGC | 0.0751 |
| TGACCACA | -0.0368 |
| ACGAGACC | -0.00034 |
| AATTCGGC | -0.0493 |
| GCCGGGAC | -0.0972 |
| AATATTAT | 0.194 |
| ATGACTAC | -0.181 |
| AACAATAT | 0.338 |
| CATTAGTC | 0.217 |
| AAAGCCAA | -0.0764 |
| ATAAGCTA | -0.0126 |
| AGTAATAT | 0.346 |
| AACGTAAT | 0.261 |
| GCGGAAGC | 0.0712 |
| GACTTATA | 0.214 |
| GATAGTAA | 0.156 |
| AATTACGA | 0.148 |
| AGTCGCGA | 0.285 |
| ACTAAAAT | 0.255 |

| Sequence | PBM E-score |
| --- | --- |
| CCTTATTA | 0.211 |
| TTAATCAA | 0.199 |
| TAAACCCA | 0.119 |
| TTCCGGAA | 0.316 |
| CTTAGTCA | 0.38 |
| CTAAATTA | 0.2 |
| AATATCGT | 0.272 |
| AAGGTGAG | -0.192 |
| GTATATTA | 0.115 |
| GAACTTAA | 0.116 |
| AATGCGCA | 0.342 |
| AACCGCGA | 0.287 |
| GAGTAATA | 0.198 |
| CAACGTTG | 0.263 |
| CATTACTA | 0.25 |
| AAAAGAAT | 0.257 |
| AGAATACA | 0.0745 |
| CTCCATAC | -0.104 |
| CAAGACAG | -0.0259 |
| ATAAGCAT | 0.0827 |
| ATTAATCG | 0.234 |
| AACTAAAA | 0.133 |

| Sequence | PBM E-score |
| --- | --- |
| AGCGCTTC | 0.122 |
| CGCGCGTA | 0.152 |
| CTTATTTC | 0.304 |
| AAACATAT | 0.25 |
| AGTCGCGG | -0.179 |
| GTATTAAA | 0.0777 |
| CAACACTA | 0.19 |
| CAACGCGC | 0.311 |
| ATATTTGG | 0.146 |
| CATACTGA | 0.103 |
| CCCACACA | 0.00769 |
| ATTTCCGG | 0.264 |
| AAGAACCA | -0.00253 |
| CCTGCCCA | -0.0659 |
| ATCCCTTG | -0.131 |
| CTAGTAAA | 0.0669 |
| ATAATCAA | 0.157 |
| ACAAACAT | 0.145 |
| ATCAATTC | -0.026 |
| CTTGTACA | -0.0604 |
